Experimental data published in PubChem BioAssay (EPA / NIEHS).
Several values for one entry are separate records, joined by “and”; a condition that tells them apart may be missing. Equal values may be shown once. Some structures have more than one record in an assay (separate samples or runs), and their calls can disagree. Activity calls are given as the source filed them. Rule for the calls: active = hit-call score of the fitted dose curve at least 0.9, where 1 is the maximum; inactive = score below 0.9.

How the values were obtained:
[1] = ATG_CRE_CIS: Attagene CIS-FACTORIAL HepG2 Assay for human cAMP Responsive Element (CRE) binding protein 3 (AID 2282926); details: HepG2 CRE cis-reporter, Attagene multiplexed mRNA; actives raise or lower the signal
Summary of the method: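 Assay format: transient reporter transfection of HepG2, 24 h treatment, total RNA isolation with DNase I step. Reporter abundance read by fluorescence after PCR and capillary separation; DMSO-normalised gain or loss fitting.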

[2] = target: CCAAT/enhancer-binding protein beta (Homo sapiens) (UniProt P17676); test: ATG_C_EBP_CIS: Attagene CIS-FACTORIAL HepG2 Assay for human CCAAT/Enhancer Binding Protein (C/EBP) beta (AID 2282927); details: HepG2 Attagene cis-factorial transcription factor reporter; actives raise or lower the signal
Summary of the method: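 Endogenous transcription factor activity in human liver HepG2 cells is inferred from induction of a CEBPB-linked reporter mRNA. Exposure lasts 24 h; activity is fitted in both directions relative to DMSO.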

[3] = ATG_CMV_CIS: Attagene CIS-FACTORIAL HepG2 Assay for human CMV (Internal Marker) (AID 2282928); details: HepG2 CMV promoter reporter, transcription factor profiling; actives raise or lower the signal;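 note: endpoint acts as a background internal control marker rather than a target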
Summary of the method: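 Bidirectional fits against DMSO are applied to reporter mRNA, read by RT-PCR with capillary electrophoresis, from HepG2 cells exposed 24 h. The endpoint serves as an internal CMV background marker within the cis-factorial reporter panel.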

[4] = target: Aryl hydrocarbon receptor (Homo sapiens) (UniProt P35869); test: ATG_Ahr_CIS: Attagene CIS-FACTORIAL HepG2 Assay for human Aryl Hydrocarbon Receptor (Ahr) (AID 2282930); details: HepG2 AhR cis-factorial reporter transcription; actives raise or lower the signal
Summary of the method: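 Transient MRTU transfection of HepG2 → 24 h compound exposure → total RNA, oligo(dT) RT → PCR, 6-FAM extension, HpaI cut → CE fluorescence. DMSO = baseline; bidirectional curve fit.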

[5] = ATG_AP_2_CIS: Attagene CIS-FACTORIAL HepG2 Assay for human Activator Protein 2 (AP-2) (AID 2282932); details: HepG2 AP-2 cis-reporter, Attagene transcription factor profiling; actives raise or lower the signal
Summary of the method: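 Endogenous transcription factor activity is reported through transfected multiplex reporter constructs in HepG2, after 24 h of compound exposure. Transcripts were quantified by RT-PCR and capillary electrophoresis of fluorescent fragments. Bidirectional fit against DMSO.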

[6] = ATG_BRE_CIS: Attagene CIS-FACTORIAL HepG2 Assay for human Bone Morphogenetic Protein (BMP) Response Element (BRE) (AID 2282933); details: HepG2 BMP response element reporter, Attagene transcription factor profiling; actives raise or lower the signal
Summary of the method: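 Fluorescence-labelled reporter cDNA fragments, separated by capillary electrophoresis, gave the signal for this component of a 52-readout multiplex. HepG2 cells were transfected, exposed to chemicals for 24 h, and compared with DMSO using bidirectional fitting.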

[7] = APR_HepG2_P-H2AX_72hr: Apredica 72-hour HepG2 Assay for H2AX Phosphorylation (AID 2282916); details: imaging, actives raise or lower the signal;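 note: phospho-histone H2A.x immunostain intensity per cell marking DNA damage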
Summary of the method: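 Human hepatoma HepG2 cells are dosed across ten concentrations (0.39 to 200 uM, 0.5% v/v DMSO) and incubated 72 hr. Phospho-histone H2A.x is then detected by antibody staining alongside c-Jun and Hoechst, and quantified by automated fluorescence imaging.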

[8] = APR_HepG2_MitoMembPot_72hr: Apredica 72-hour HepG2 Assay for Mitochondrial Membrane Potential (AID 2282917); details: imaging, actives raise or lower the signal
Summary of the method: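 Membrane potential read by MitoTracker Red CMXRos (250 nM, 30 min, pre-fixation) fluorescence imaging of HepG2 after 72 hr exposure. Ten concentrations, 0.39–200 uM, duplicate wells, 0.5% DMSO; fitted in both directions against DMSO baseline.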

[9] = APR_HepG2_MitoticArrest_72hr: Apredica 72-hour HepG2 Assay for Mitotic Arrest (AID 2282918); details: high-content imaging, actives raise or lower the signal
Summary of the method: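 Read-out is phospho-histone H3 immunofluorescence with Hoechst nuclear segmentation, imaged at 20x. Human HepG2 liver cells received ten concentrations (0.39–200 uM, final DMSO 0.5% v/v) for 72 hr before fixation. Gain or loss of signal was fitted relative to DMSO.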

[10] = APR_HepG2_MicrotubuleCSK_72hr: Apredica 72-hour HepG2 Assay for Microtubule CSK Stabilty (AID 2282919); details: HepG2 microtubule cytoskeleton, high-content imaging, actives raise or lower the signal
Summary of the method: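 High-content imaging of alpha-tubulin staining in fixed HepG2 cells after 72 hr treatment with ten concentrations from 0.39 to 200 uM (0.5% DMSO). Fitting was bidirectional against DMSO; taxol served as positive control.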

[11] = APR_HepG2_P-H2AX_24hr: Apredica 24-hour HepG2 Assay for H2AX Phosphorylation (AID 2282920); details: high-content imaging, actives raise or lower the signal
Summary of the method: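 HepG2, 24 hr, cpd 0.39–200 uM (10 conc, duplicate), DMSO 0.5% v/v final. Fix 3.7% formaldehyde, Triton X-100 permeabilize, anti-phospho-H2A.x 1:200 + Hoechst 2 ug/mL. Imaged, bidirectional fit vs DMSO.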

[12] = APR_HepG2_StressKinase_72hr: Apredica 72-hour HepG2 Assay for Stress Kinase (AID 2282921); details: HepG2 stress kinase (phospho-c-Jun) imaging, actives raise or lower the signal
Summary of the method: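 After a 72 h compound treatment spanning 0.39 to 200 uM, formaldehyde-fixed cells are labelled for phosphorylated c-Jun and nuclei, imaged by automated fluorescence microscopy, and activity is fitted in both directions relative to DMSO controls.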

[13] = APR_HepG2_StressKinase_24hr: Apredica 24-hour HepG2 Assay for Stress Kinase (AID 2282922); details: HepG2 stress kinase (phospho-c-Jun) imaging, actives raise or lower the signal
Summary of the method: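 High-content imaging of phospho-c-Jun immunofluorescence in fixed, permeabilized HepG2 cells after 24 h dosing. Ten concentrations, 0.39 to 200 uM, run in duplicate at 0.5% v/v DMSO; gain or loss of signal versus DMSO.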

[14] = APR_HepG2_p53Act_72hr: Apredica 72-hour HepG2 Assay for p53 Activation (AID 2282923); details: high-content imaging, actives raise or lower the signal;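 note: average cellular p53 protein immunofluorescence intensity in HepG2 cells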
Summary of the method: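 Imaging-based endpoint: after 72 hr compound exposure (up to 200 uM, 0.5% DMSO), fixed and permeabilized monolayers were labelled with anti-p53 antibody and imaged; signal change in either direction was fitted relative to DMSO controls.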

[15] = APR_HepG2_MitoMass_72hr: Apredica 72-hour HepG2 Assay for Mitochondrial Mass (AID 2282924); details: high-content imaging, actives raise or lower the signal;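 note: MitoTracker Red CMXRos stain intensity per cell imaged as mitochondrial mass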
Summary of the method: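 Readout is imaged MitoTracker Red (250 nM, 30 min, pre-fixation) signal, fitted bidirectionally against DMSO baseline. Human HepG2 liver cells received compound 0.39–200 uM in duplicate for 72 hr, final DMSO 0.5%.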

[16] = APR_HepG2_NuclearSize_72hr: Apredica 72-hour HepG2 Assay for Nuclear Size (AID 2282925); details: high-content imaging, actives raise or lower the signal
Summary of the method: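 Nuclear size was read by high-content imaging of Hoechst 33342 stain after formaldehyde fixation. Compounds ran 72 h on HepG2 at 0.39 to 200 uM, with final DMSO 0.5% v/v. Curves fitted both directions relative to DMSO control.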

[17] = target: Retinoic acid receptor alpha (Homo sapiens) (UniProt P10276); test: ATG_DR5_RAR_CIS: Attagene CIS-FACTORIAL HepG2 Assay for human Retinoic Acid Receptor Alpha (RARE), DR5 submotif (AID 2282934); details: HepG2 Attagene cis-factorial RARE DR5 reporter, mRNA; actives raise or lower the signal
Summary of the method: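 Transient MRTU transfection of HepG2; 24 h compound treatment; TriZol RNA, oligo(dT) RT, PCR, FAM labelling, capillary electrophoresis. Bidirectional fit vs DMSO. Endogenous TF activity at DR5 RARE.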

[18] = ATG_AP_1_CIS: Attagene CIS-FACTORIAL HepG2 Assay for human Activator Protein 1 (AP-1) (AID 2282931); details: HepG2 Attagene cis-factorial AP-1 reporter mRNA; actives raise or lower the signal
Summary of the method: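 Multiplexed HepG2 reporter assay, 24 h dosing. mRNA induction detected by RT-PCR plus capillary electrophoresis. Activity fitted in both directions against DMSO.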

Measured: AC50

Chain of CCAAT/enhancer-binding protein beta (Homo sapiens) (P17676 whole entry, looked up): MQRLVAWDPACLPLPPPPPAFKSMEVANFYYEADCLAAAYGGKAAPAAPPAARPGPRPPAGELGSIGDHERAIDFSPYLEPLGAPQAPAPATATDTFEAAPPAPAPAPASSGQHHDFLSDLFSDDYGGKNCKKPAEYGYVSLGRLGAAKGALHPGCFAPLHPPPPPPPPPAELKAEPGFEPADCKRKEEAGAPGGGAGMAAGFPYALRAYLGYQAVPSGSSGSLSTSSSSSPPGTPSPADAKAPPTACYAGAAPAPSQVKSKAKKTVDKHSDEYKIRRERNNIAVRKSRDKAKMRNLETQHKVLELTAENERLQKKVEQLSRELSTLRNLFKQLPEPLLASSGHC
Chain of Retinoic acid receptor alpha (Homo sapiens) (P10276 whole entry, looked up): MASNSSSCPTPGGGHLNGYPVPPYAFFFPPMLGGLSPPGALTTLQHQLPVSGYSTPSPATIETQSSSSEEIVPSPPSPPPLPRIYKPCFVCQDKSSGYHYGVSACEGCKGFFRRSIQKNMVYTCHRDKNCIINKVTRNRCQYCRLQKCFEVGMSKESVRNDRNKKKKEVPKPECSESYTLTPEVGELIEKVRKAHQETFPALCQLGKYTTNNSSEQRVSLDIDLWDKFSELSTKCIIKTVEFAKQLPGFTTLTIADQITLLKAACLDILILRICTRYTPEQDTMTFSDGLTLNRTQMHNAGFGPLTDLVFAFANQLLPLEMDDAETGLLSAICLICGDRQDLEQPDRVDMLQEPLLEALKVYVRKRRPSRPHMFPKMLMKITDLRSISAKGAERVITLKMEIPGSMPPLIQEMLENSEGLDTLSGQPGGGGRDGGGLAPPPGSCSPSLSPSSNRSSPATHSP
Chain of Aryl hydrocarbon receptor (Homo sapiens) (P35869 whole entry, looked up): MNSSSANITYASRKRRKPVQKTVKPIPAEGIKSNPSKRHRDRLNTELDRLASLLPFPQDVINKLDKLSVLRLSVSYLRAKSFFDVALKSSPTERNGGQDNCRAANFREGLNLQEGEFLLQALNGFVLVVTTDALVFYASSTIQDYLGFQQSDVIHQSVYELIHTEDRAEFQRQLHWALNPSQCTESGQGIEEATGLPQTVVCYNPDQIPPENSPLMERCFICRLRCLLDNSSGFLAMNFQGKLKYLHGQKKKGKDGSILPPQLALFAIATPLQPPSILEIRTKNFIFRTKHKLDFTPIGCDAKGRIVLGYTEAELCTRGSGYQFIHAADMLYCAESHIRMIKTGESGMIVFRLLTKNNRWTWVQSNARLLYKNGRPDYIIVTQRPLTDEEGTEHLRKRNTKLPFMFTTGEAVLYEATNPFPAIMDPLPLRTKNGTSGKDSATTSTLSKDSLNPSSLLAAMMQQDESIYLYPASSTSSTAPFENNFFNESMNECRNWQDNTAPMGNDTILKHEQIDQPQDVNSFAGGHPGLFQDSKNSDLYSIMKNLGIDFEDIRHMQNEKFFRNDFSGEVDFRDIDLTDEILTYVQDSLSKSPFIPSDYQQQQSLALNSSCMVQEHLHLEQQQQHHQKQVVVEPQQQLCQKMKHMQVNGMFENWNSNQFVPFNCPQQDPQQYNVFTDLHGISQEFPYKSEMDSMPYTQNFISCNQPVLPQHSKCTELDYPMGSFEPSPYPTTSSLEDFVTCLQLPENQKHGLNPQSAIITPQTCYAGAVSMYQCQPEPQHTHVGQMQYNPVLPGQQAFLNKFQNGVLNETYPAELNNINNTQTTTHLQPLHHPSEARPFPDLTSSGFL

Cc1ccc(S(=O)(=O)O)c(C)c1
inactive: [1] | [2] | [3] | [4] | [5] | [6]

OCCC(F)(F)C(F)(F)C(F)(F)C(F)(F)C(F)(F)C(F)(F)C(F)(F)C(F)(F)F
active: [7] 29.7 µM | [9] 21.8 µM | [11] 26.8 µM | [13] 29.2 µM | [14] 29.5 µM | [15] 102 µM | [1] 26.3 µM and 124 µM
not listed: [17] | [18]
inactive: all other assays above

c1ccc2cc3c(ccc4ccccc43)cc2c1
active: [8] 73.6 µM | [9] 27.6 µM | [11] 51 µM
not listed: [4] | [16] | [18]
inactive: all other assays above

OC1CCC(C2CCCCC2)CC1 (configuration not stated)
active: [4] 1.32 µM and 47 µM | [18] 162 µM and 149 µM | [5] 56.9 µM
inactive: [7] | [8] | [9] | [10] | [11] | [12] | [13] | [14] | [15] | [16] | [1] | [2] | [4] | [18] | [5] | [6] | [17]
